This is an account of results in PubChem BioAssay AID956 (National Center for Advancing Translational Sciences (NCATS), 2007).

The list shows a part of the results. A call without a number means that no potency is given here. Inconclusive results are not listed. Calls of active or inactive are those of the source. The call rests on the fitted dose curve.

Sequence of Amyloid-beta precursor protein (Homo sapiens) (P05067 whole entry, looked up): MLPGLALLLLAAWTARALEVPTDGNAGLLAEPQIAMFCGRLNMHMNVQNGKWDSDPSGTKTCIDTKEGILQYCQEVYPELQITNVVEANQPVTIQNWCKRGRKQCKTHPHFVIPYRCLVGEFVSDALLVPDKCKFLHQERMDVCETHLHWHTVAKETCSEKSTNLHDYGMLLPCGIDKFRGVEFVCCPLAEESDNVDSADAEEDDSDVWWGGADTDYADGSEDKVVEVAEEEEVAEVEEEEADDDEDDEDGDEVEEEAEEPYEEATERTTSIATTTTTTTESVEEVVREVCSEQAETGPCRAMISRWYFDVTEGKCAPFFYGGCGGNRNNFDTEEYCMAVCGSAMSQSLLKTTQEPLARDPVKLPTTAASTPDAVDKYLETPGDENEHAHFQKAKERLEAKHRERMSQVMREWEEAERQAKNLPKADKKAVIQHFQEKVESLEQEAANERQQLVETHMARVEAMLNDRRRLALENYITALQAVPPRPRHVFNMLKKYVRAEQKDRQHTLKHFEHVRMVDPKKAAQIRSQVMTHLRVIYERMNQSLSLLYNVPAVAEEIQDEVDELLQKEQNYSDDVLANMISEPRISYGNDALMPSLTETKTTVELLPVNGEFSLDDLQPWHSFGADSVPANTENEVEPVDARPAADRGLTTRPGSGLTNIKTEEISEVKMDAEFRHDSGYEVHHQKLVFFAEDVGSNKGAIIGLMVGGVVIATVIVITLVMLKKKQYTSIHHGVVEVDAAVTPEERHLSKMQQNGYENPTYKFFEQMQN

The target in the test is Amyloid-beta precursor protein (Homo sapiens) (UniProt P05067). In words: Beta amyloid ThS binding assay. The conditions noted are these: Abeta1-42 fibrillization, thioflavin S fluorescence, overnight 37 C. As to the method:
NIH Molecular Libraries Screening Centers Network [MLSCN] NIH Chemical Genomics Center [NCGC] MLSCN Grant: 1 X01 MH079825-01 Assay Provider: Jeffrey A. Kuret, Ohio State University NCGC Assay Overview: Alzheimer disease is characterized by the accumulation of proteinacious aggregates comprised of tau and beta-amyloid. The protein components of each lesion can be induced to form filaments under experimentally tractable times when incubated in vitro with anionic inducers such as alkyl sulfate detergents or fatty acids. […] Here we describe the in vitro fibrillization of beta-amyloid 1-42 (Abeta1-42). Abeta1-42 proteins were induced to form filaments by incubation overnight at 37 C in the presence of arachidonic acid. […] Small molecules capable of ThS displacement or antagonizing fibrillization result in a decrease in ThS fluorescence, allowing determination of binding affinities for molecules screened.
NCGC Assay Protocol Summary Human Beta amyloid peptide 1-42 (American Peptide Co., Sunnyvale, CA) was resuspended in hexafluoroisopropanol (by vortexing in a glass vial) to a final concentration of 1 mM. […] Fluorescence (ex = 440 nm; em = 485 nm) was measured after brief shaking (10 s) in a FlexStation plate reader (Molecular Devices, Sunnyvale, CA) operated at sensitivity 10, automatic PMT. […]
Take `O=C(CCCCn1c(=O)[nH]c2ccccc2c1=O)NCc1ccc2c(c1)OCO2`: the outcome was inactive. As for `Oc1ccc(O)c2c(O)cccc12`, the Potency was 4.52 µM (active).
